Measured values: PubChem BioAssay (Tox21)
Several values for one entry are separate records, joined by “and”; a condition that tells them apart may be missing. Equal values may be shown once. Results filed as inconclusive are left out. Some compounds were tested as several samples or in several runs, with calls that do not always agree. Activity calls are given as the source filed them. Unless noted, calls follow the shape of the dose curve; as a rule, active = well fitted curve in the direction sought with a large enough effect in the repeat runs; inconclusive = weak or mixed curves; inactive = no such curve, though single readings can be large; an effect the other way counts as inactive or inconclusive.

What was measured:
[1] = target: Aryl hydrocarbon receptor (Homo sapiens) (UniProt P35869); assay: qHTS assay to identify small molecule that activate the aryl hydrocarbon receptor (AhR) signaling pathway (AID 743085); also: nearly all actives have a fitted effect of over 15% in size; also: potency is read from the fitted curve at half-maximal effect;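 as to activation: HG2L7.5c1 human HepG2 liver cells with stably integrated DRE-driven firefly reporter; series mostly up to about 70 µM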
Chain of Aryl hydrocarbon receptor (Homo sapiens) (P35869 whole entry, looked up): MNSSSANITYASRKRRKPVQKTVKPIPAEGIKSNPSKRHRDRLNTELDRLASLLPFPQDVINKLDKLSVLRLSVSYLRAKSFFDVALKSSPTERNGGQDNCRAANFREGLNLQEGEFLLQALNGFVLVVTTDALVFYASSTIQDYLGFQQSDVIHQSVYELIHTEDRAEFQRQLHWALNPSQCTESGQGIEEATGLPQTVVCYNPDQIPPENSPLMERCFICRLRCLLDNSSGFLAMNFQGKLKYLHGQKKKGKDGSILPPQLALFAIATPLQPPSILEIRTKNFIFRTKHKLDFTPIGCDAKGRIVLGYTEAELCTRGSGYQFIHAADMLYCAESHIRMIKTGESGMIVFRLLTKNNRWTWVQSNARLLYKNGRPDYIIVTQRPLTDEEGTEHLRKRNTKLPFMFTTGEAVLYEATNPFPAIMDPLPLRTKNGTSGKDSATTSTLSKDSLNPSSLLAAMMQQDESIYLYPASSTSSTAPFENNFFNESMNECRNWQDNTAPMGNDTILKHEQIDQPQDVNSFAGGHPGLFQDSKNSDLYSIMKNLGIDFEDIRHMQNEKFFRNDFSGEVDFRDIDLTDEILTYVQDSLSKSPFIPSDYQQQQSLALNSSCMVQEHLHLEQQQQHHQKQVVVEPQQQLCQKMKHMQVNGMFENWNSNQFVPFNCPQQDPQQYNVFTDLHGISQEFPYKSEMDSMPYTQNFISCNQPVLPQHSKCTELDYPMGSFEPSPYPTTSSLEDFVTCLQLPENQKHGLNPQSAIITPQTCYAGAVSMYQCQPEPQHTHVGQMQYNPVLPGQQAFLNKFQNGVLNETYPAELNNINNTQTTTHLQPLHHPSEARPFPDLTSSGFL
Outline: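 HepG2 cells stably carrying a 20-DRE firefly luciferase reporter (HG2L7.5c1) treated with compound for 24 hr at 37C. Luciferase read by ONE-Glo luminescence, with CellTiter-Fluor viability read first.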

[2] = qHTS assay to identify small molecule antagonists of the peroxisome proliferator-activated receptor gamma (PPARg) signaling pathway - cell viability counter screen (AID 743194); also: nearly all actives have a fitted effect of over 55% in size; also: potency is read from the fitted curve at half-maximal effect
Outline: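 Cytotoxicity counter screen in PPARg-bla HEK293H cells, same wells as reporter assay. Compounds plus 50 nM rosiglitazone (final) for 17 h at 37 C, then viability read by CellTiter-Glo luminescence.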

[3] = qHTS assay for small molecule activators of the heat shock response signaling pathway (AID 743210; active = well fitted activation curve with a large enough effect in the signal ratio in the repeat runs, with a control signal flat, not every such curve was filed as active; the % refers to the signal ratio; also: potency is read from the fitted curve at half-maximal effect;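 as to activation: HeLa cells with beta-lactamase reporter driven by heat shock elements; series mostly up to about 63 µM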)
Outline: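 Beta-lactamase reporter read-out: FRET substrate fluorescence after 2.5 h at RT, following 5 h compound treatment at 37 C of HeLa cells carrying HSE-driven bla reporter; quantitative HTS format.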

[4] = qHTS assay to identify small molecule agonists of the peroxisome proliferator-activated receptor delta (PPARd) signaling pathway - cell viability counter screen (AID 743211); also: nearly all actives have a fitted effect of over 55% in size; also: potency is read from the fitted curve at half-maximal effect
Outline: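 PPARd-bla HEK293H cells (3000/well) were pre-incubated 5 h at 37 C, then exposed to compound for 17 h at 37 C. After 2 h with LiveBLAzer substrate, CellTiter-Glo was added to the same wells; luminescence read after 30 min at room temperature.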

[5] = target: Peroxisome proliferator-activated receptor delta (Homo sapiens) (UniProt Q03181); assay: qHTS assay to identify small molecule agonists of the peroxisome proliferator-activated receptor delta (PPARd) signaling pathway (AID 743212; calls by dose curve)
Chain of Peroxisome proliferator-activated receptor delta (Homo sapiens) (Q03181 whole entry, looked up): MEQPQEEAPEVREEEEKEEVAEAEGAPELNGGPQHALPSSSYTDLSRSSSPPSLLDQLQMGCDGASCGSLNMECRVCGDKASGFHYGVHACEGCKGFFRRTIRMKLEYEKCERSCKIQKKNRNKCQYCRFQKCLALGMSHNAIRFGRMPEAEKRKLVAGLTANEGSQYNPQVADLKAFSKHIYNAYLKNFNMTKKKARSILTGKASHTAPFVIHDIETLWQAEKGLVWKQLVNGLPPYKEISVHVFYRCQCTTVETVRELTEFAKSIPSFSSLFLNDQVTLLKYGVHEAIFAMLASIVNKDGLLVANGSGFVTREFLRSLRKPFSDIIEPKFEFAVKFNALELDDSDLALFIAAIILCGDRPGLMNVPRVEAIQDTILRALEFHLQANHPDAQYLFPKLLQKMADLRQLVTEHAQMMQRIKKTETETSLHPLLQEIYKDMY
Outline: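 Read-out: beta-lactamase FRET fluorescence after 2 h room-temperature incubation with LiveBLAzer B/G substrate. Cells were HEK293H carrying a UAS-bla reporter for PPARd, treated at 37 C with DMSO-dissolved compounds.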

[6] = target: Peroxisome proliferator-activated receptor delta (Homo sapiens) (UniProt Q03181); assay: qHTS assay to identify small molecule antagonists of the peroxisome proliferator-activated receptor delta (PPARd) signaling pathway (AID 743215; active = well fitted inhibition curve with a large enough effect in the signal ratio in the repeat runs, not every such curve was filed as active; the % refers to the signal ratio; also: series mostly up to about 62 µM)
Outline: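 Plated HEK293H PPARd-bla cells rested 5 h at 37 C and 5% CO2. Compound, then agonist L165041 at 300 nM final, was added; 17 h at 37 C followed. Substrate loading, 2 h room temperature, fluorescence measured.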

[7] = target: Bile acid receptor (Homo sapiens) (UniProt Q96RI1); assay: qHTS assay to identify small molecule antagonists of the farnesoid-X-receptor (FXR) signaling pathway (AID 743217; active = well fitted inhibition curve with a large enough effect in the signal ratio in the repeat runs, not every such curve was filed as active; the % refers to the signal ratio; also: potency is read from the fitted curve at half-maximal effect)
Chain of Bile acid receptor (Homo sapiens) (Q96RI1 whole entry, looked up): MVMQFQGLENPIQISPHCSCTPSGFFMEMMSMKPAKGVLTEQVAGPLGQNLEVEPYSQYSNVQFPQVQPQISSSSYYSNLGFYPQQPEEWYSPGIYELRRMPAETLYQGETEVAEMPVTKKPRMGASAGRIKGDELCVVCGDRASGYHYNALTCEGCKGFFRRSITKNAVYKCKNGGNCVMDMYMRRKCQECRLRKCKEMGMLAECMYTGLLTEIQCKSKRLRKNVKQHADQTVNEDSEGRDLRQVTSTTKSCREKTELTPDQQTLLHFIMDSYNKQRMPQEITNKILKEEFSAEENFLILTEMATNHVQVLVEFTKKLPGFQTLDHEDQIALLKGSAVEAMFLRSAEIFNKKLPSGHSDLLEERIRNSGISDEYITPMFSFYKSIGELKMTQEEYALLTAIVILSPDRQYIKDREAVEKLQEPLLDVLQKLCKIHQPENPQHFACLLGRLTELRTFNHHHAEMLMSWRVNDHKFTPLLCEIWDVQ
Outline: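 Screen of the Tox21 10K library in quantitative HTS format using FXR-UAS-bla HEK 293T reporter cells. Agonist chenodeoxycholic acid, 50 uM final, added with compounds; 16 h incubation at 37 °C; beta-lactamase FRET fluorescence measured.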

[8] = qHTS assay to identify small molecule agonists of the farnesoid-X-receptor (FXR) signaling pathway - cell viability counter screen (AID 743218); also: nearly all actives have a fitted effect of over 45% in size; also: potency is read from the fitted curve at half-maximal effect
Outline: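 Viability of FXR-bla HEK 293T cells is measured by ATP-based CellTiter-Glo luminescence following 16 h compound treatment at 37 C and a prior 2 h room-temperature beta-lactamase substrate step.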

[9] = target: Bile acid receptor (Homo sapiens) (UniProt Q96RI1); assay: qHTS assay to identify small molecule agonists of the farnesoid-X-receptor (FXR) signaling pathway (AID 743220; active = well fitted activation curve with a large enough effect in the signal ratio in the repeat runs, not every such curve was filed as active; the % refers to the signal ratio)
Outline: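 FXR-UAS-bla HEK 293T cells carrying a UAS-driven beta-lactamase reporter were plated for 5 h at 37C/5% CO2, then exposed to DMSO-dissolved Tox21 10K compounds for 16 h at 37C. A LiveBLAzer B/G FRET substrate was loaded for 2 h at room temperature before fluorescence reading.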

[10] = qHTS assay to identify small molecule antagonists of the farnesoid-X-receptor (FXR) signaling pathway - cell viability counter screen (AID 743221; active = well fitted cell-killing curve with a large enough effect in the repeat runs, not every such curve was filed as active; also: nearly all actives have a fitted effect of over 50% in size; also: potency is read from the fitted curve at half-maximal effect)
Outline: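 GeneBLAzer FXR-UAS-bla HEK 293T cells, compound plus chenodeoxycholic acid (50 uM final), 16 h at 37 C. CellTiter-Glo added to the same wells after the beta-lactamase read; luminescence read after 30 min at room temperature as viability.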

[11] = target: Vitamin D3 receptor (Homo sapiens) (UniProt P11473); assay: qHTS assay to identify small molecule agonists of the vitamin D receptor (VDR) signaling pathway (AID 743222; calls by dose curve)
Chain of Vitamin D3 receptor (Homo sapiens) (P11473 whole entry, looked up): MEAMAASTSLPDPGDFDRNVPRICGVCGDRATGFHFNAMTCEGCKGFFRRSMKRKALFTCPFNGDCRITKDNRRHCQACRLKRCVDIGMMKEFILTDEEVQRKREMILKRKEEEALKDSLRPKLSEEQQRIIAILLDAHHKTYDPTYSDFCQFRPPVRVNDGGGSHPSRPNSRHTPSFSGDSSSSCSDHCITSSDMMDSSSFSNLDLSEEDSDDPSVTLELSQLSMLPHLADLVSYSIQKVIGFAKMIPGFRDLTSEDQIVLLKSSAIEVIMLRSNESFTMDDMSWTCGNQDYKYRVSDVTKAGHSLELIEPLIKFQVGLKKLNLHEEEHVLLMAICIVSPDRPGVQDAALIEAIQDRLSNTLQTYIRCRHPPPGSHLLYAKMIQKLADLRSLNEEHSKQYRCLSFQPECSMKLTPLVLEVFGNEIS
Outline: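 Fluorescence from cleaved LiveBLAzer B/G FRET substrate served as readout. VDR-bla cells had been treated 16 h at 37C with test compounds in DMSO, following a 4 h settling period, and substrate was loaded for 2 h at RT.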

[12] = target: Vitamin D3 receptor (Homo sapiens) (UniProt P11473); assay: qHTS assay to identify small molecule antagonists of the vitamin D receptor (VDR) signaling pathway (AID 743223; active = well fitted inhibition curve with a large enough effect in the signal ratio in the repeat runs, not every such curve was filed as active; the % refers to the signal ratio)
Outline: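 VDR-bla cells were treated with compound plus 3 nM final 1alpha,25-dihydroxyvitamin D3 for 16 h at 37C. Beta-lactamase reporter read by B/G FRET substrate fluorescence after 2 h at room temperature. qHTS format.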

[13] = qHTS assay to identify small molecule agonists of the vitamin D receptor (VDR) signaling pathway - cell viability counter screen (AID 743224); also: nearly all actives have a fitted effect of over 50% in size; also: potency is read from the fitted curve at half-maximal effect
Outline: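 Compounds were pin-transferred onto VDR-bla cells plated 4 h earlier; following 16 h incubation at 37C, cell viability was quantified by CellTiter-Glo luminescence after 30 min at room temperature.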

[14] = qHTS assay for small molecule activators of the heat shock response signaling pathway - cell viability counter screen (AID 743209); also: nearly all actives have a fitted effect of over 50% in size; also: potency is read from the fitted curve at half-maximal effect
Outline: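 Viability of HSE-bla HeLa cells is measured with CellTiter-Glo in the wells already used for the reporter read. Compound exposure lasts 5 h at 37 C, and luminescence is read after 30 min at room temperature.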

[15] = qHTS assay to identify small molecule antagonists of the peroxisome proliferator-activated receptor delta (PPARd) signaling pathway - cell viability counter screen (AID 743213); also: nearly all actives have a fitted effect of over 50% in size; also: potency is read from the fitted curve at half-maximal effect
Outline: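 Agonist-stimulated (L165041, 300 nM final) HEK293H PPARd UAS-bla cells are exposed to compounds for 17 h at 37 C, and ATP-based luminescence (CellTiter-Glo) from the same wells reports cytotoxicity.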

[16] = qHTS assay to identify small molecule that activate the aryl hydrocarbon receptor (AhR) signaling pathway - cell viability counter screen (AID 743086); also: nearly all actives have a fitted effect of over 45% in size; also: potency is read from the fitted curve at half-maximal effect
Outline: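 HepG2-AhR-luc (HG2L7.5c1) cells, 4000/well, treated 24 h at 37 C with compound; viability measured as CellTiter-Fluor fluorescence after 30 min in the same wells as the luciferase read.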

[17] = qHTS assay for small molecule agonists of the antioxidant response element (ARE) signaling pathway - cell viability counter screen (AID 743203; calls by dose curve; also: nearly all actives have a fitted effect of over 55% in size; also: potency is read from the fitted curve at half-maximal effect)
Outline: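 Viability counter screen: stably transfected ARE-bla HepG2 line, 16 hrs compound exposure at 37C/5% CO2, ATP-based CellTiter-Glo luminescence measured in the reporter wells.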

[18] = qHTS assay for small molecule agonists of the antioxidant response element (ARE) signaling pathway (AID 743202; active = well fitted activation curve with a large enough effect in the signal ratio in the repeat runs, not every such curve was filed as active; the % refers to the signal ratio)
Outline: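 HepG2 ARE-bla reporter line, 2,000 cells/well; 5 h preincubation 37 C/5% CO2; compound (DMSO) 16 h 37 C; B/G FRET substrate 2 h RT; fluorescence intensity.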

[19] = target: Peroxisome proliferator-activated receptor gamma (Homo sapiens) (UniProt P37231); assay: qHTS assay to identify small molecule agonists of the peroxisome proliferator-activated receptor gamma (PPARg) signaling pathway (AID 743094; active = well fitted activation curve with a large enough effect in the signal ratio in the repeat runs, not every such curve was filed as active; the % refers to the signal ratio)
Chain of Peroxisome proliferator-activated receptor gamma (Homo sapiens) (P37231 whole entry, looked up): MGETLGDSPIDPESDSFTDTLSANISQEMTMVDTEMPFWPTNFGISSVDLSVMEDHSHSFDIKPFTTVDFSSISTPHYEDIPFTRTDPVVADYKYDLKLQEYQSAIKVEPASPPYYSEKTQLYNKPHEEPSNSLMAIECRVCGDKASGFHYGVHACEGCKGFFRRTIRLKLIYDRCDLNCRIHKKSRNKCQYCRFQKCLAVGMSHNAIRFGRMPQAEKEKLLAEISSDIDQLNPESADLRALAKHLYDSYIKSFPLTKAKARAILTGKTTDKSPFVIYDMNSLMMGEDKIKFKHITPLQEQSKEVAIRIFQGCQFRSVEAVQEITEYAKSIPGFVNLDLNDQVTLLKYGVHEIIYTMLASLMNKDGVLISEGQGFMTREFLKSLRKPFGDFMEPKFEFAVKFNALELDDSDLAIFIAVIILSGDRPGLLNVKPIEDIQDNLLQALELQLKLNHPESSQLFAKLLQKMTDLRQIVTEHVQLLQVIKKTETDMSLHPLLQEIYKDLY
Outline: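 Reporter activation was scored by fluorescence of cleaved LiveBLAzer B/G substrate (1 h, room temperature) in PPARg-bla HEK293H cells previously treated 17 h at 37C with DMSO-dissolved compounds.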

[20] = target: Peroxisome proliferator-activated receptor gamma (Homo sapiens) (UniProt P37231); assay: qHTS assay to identify small molecule antagonists of the peroxisome proliferator-activated receptor gamma (PPARg) signaling pathway (AID 743191; calls by dose curve; also: series mostly up to about 63 µM; nearly all actives have a fitted effect of over 30% in size)
Outline: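 GeneBLAzer PPARg UAS-bla HEK293H cells, 5 h post-plating, exposed to compounds 17 h at 37C. LiveBLAzer B/G FRET substrate added for 1 h at room temperature; beta-lactamase reporter read by fluorescence intensity.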

Measured: Potency

Nc1ccccc1O
active: [1] 21.4 µM
not listed: [14] | [15] | [16] | [17] | [18] | [19] | [20]
inactive: all other assays above

CN1CCC(Nc2ncc3ncnc(Nc4ccc(F)c(Cl)c4)c3n2)CC1
active: [1] 13.3 µM | [3] 13.9 µM | [15] 5.96 µM | [8] 11.9 µM | [10] 29.8 µM
inactive: [2] | [14]

Cc1ccc2oc(CN(Cc3ccccc3)C(=O)Nc3c(F)cc(F)cc3F)c(-c3ccc(Cl)cc3)c2c1
inactive: [16] | [2] | [17] | [14] | [4] | [15] | [8] | [9] | [10] | [12] | [13]

OCCN(CCO)c1nc(N2CCCCC2)c2nc(N(CCO)CCO)nc(N3CCCCC3)c2n1
inactive: [1] | [2] | [17] | [8] | [10]

N=C1N=C(N)c2cc3ccccc3cc21
active: [1] 11.2 µM | [2] 54.9 µM | [17] 43.3 µM | [8] 44.8 µM | [10] 54.9 µM | [13] 49 µM

CNc1ccc(O)cc1
active: [1] 61 µM | [2] 43.6 µM | [4] 38.8 µM | [15] 43.6 µM | [13] 38.8 µM
inactive: [10]

Cc1cc(N)c(S(=O)(=O)O)cc1Cl
not listed: [1] | [7] | [9] | [12] | [19] | [20]
inactive: all other assays above

CCN(C(=O)c1cc(C)cc(OC[C@H](C)Nc2ccncc2)c1)C(C)C
inactive: [1] | [2] | [17] | [4] | [15] | [8] | [9] | [10] | [13]

OCCN1CCN(CC/C=C2/c3ccccc3Sc3ccc(C(F)(F)F)cc32)CC1
inactive: [1] | [14] | [3] | [9]
active: [17] 29.8 µM | [4] 26.6 µM | [15] 23.7 µM | [8] 26.6 µM | [10] 23.7 µM

CC(NN)c1ccccc1 (centres undefined)
not listed: [1] | [5] | [6] | [7] | [9] | [11] | [12]
inactive: all other assays above

Clc1ccccc1C(c1ccccc1)(c1ccccc1)n1ccnc1
inactive: [11] | [12]
active: [2] 24.5 µM | [17] 30.6 µM | [4] 54.9 µM | [8] 54.9 µM
inactive and 54.5 µM (active): [16]

CCC1=C[C@@H]2CN(C1)Cc1c([nH]c3ccccc13)[C@@](C(=O)OC)(c1cc3c(cc1OC)N(C)[C@H]1[C@@](O)(C(=O)OC)[C@H](OC(C)=O)[C@]4(CC)C=CCN5CC[C@]31[C@@H]54)C2
active: [4] 29.8 µM | [8] 26.6 µM
inactive: [1] | [2] | [14] | [3] | [6] | [11] | [13]

Cc1cccc(N(C)C(=S)Oc2ccc3c(c2)C2CCC3C2)c1 (centres undefined)
inactive: [20] | [2] | [17] | [3] | [4] | [5] | [6] | [10] | [13]

CC1=C(C(=O)OC(C)C)C(c2cccc([N+](=O)[O-])c2)C(C(=O)OC2CN(C(c3ccccc3)c3ccccc3)C2)=C(N)N1 (centres undefined)
active: [2] 23.7 µM | [17] 23.7 µM | [14] 10.6 µM | [7] 29.8 µM | [8] 13.3 µM | [10] 26.6 µM
inactive: [6]

O=c1[nH]sc2cc(Cl)ccc12
active: [4] 26.6 µM | [15] 11.9 µM | [13] 29.8 µM
inactive: [2] | [17] | [9]

C/C(=C(/OCCOc1ccc(Cl)cc1)c1ccc(Cl)cc1Cl)n1ccnc1
inactive: [20] | [14] | [5] | [15] | [8] | [10] | [11]
active: [17] 42.2 µM
